High-throughput results as filed in PubChem.
Only some compounds are listed: those with a hit (about 2.2% of all), similar ones and a draw of the others.
Rce1 inh: yeast Rce1p protease inhibitors, primary screen, biochemical, fluorescence, cell-free homogeneous. calls only. 0.27% of 290,000 active. AID 2563, 2010. yeast membranes, quenched prenylated peptide cleavage fluorescence;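 active means fall in fluorescence gain of 50% or more versus controls, with final raw signal at or below 3038400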;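 further: plate controls were neutral control wells for no effect and wells lacking membranes for full effect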
Target sequence (Q03530 whole entry, looked up): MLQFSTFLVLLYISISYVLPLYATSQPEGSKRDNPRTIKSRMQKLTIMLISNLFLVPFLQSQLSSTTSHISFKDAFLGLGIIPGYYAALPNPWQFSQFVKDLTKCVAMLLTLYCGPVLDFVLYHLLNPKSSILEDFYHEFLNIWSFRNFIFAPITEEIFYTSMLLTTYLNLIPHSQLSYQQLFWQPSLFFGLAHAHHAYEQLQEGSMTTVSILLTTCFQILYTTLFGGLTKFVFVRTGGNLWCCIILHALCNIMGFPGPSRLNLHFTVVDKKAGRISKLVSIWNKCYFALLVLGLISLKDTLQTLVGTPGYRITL
M18AAP inhibitor: PfM18AAP inhibitors, malaria aminopeptidase, primary screen, biochemical, QFRET, recombinant enzyme; M18 aspartyl aminopeptidase (Plasmodium falciparum 3D7); H-Glu-NHMec fluorogenic cleavage; inhibition, % at 7.35 µM; 1.2% of 290,000 active;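 active means inhibition above the campaign mean inhibition over all tested compounds plus 3 SD, cut at about 28% in these data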;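 further: 0% = plate median of test compound wells and 100% = 2 mM ZnCl2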
PLC-beta3 inh: human PLC-beta3 inhibitors, primary screen, biochemical, fluorescence; 1-phosphatidylinositol 4,5-bisphosphate phosphodiesterase beta-3 (Homo sapiens), Q01970; Purified PLC-beta3, fluorogenic substrate; inhibition, % at 12.2 µM; 0.18% of 370,000 active; in the data active means inhibition above about 11%;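 further: 0% = median of compound wells on plate and 100% = full blocker control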
GC-B act: human GC-B receptor activators, primary screen, HEK293 GC-B cells, cGMP TR-FRET, EC30 CNP | 0.11% of 370,000 active | 0% at EC30 CNP, 100% saturating CNP | AID 1920062, 2024 | Atrial natriuretic peptide receptor 2 (Homo sapiens), P20594 | activation, % at 10 µM;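 active means activation at 10 µM reaching about 35% in either raw or pattern-adjusted values, limit read from the data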
NPR1 activator: GC-A stimulated cGMP production enhancers – HEK293 GC-A cells, cGMP TR-FRET, EC30 ANP, primary screen; Atrial natriuretic peptide receptor 1 (Homo sapiens), P16066; 0% at EC30 ANP, 100% saturating ANP; activation, % at 10 µM; 0.14% of 370,000 active; AID 1671463, 2021; in the data active means activation above about 40%
PLC-gamma1 inh: PLC-gamma1 enzyme inhibitors, primary screen, biochemical, fluorescence, purified enzyme. 1-phosphatidylinositol 4,5-bisphosphate phosphodiesterase gamma-1 (Homo sapiens), P19174. fluorogenic substrate. inhibition, % at 12.2 µM. 0.84% of 370,000 active. AID 720700, 2013
PLCgamma1 ctr: PLC-gamma1 enzyme inhibitors, counter-screen for PLC-beta3 inhibitor project, biochemical, fluorescence; purified PLC-gamma1, fluorogenic substrate; shares compounds with PLC-gamma1 inh; inhibition, % at 12.3 µM; AID 743258, 2014; 3.1% of 3,300 active
PLCb3 confirm: PLC-beta3 inhibitor confirmation, biochemical, fluorescence, purified enzyme; 1% of 3,300 active; inhibition, % at 12.3 µM; shares compounds with PLC-gamma1 inh; fluorogenic substrate fluorescence; in the data active means inhibition above about 11%
* = called active by the depositor; i = inactive; / = no result given. Unless noted, no stated cut-off is given here; in the data, active means inhibition above about 9.5%; inactive means the rest.

SMILES	Rce1 inh	M18AAP inhibitor	PLC-beta3 inh	GC-B act	NPR1 activator	PLC-gamma1 inh	PLCgamma1 ctr	PLCb3 confirm
CCNC(=S)NN=C1CCC(C(C)(C)C)CC1 (stereo not drawn)	i	10	-1	4	2	13*	-7	-5
CN(C)c1ccc(NC(=O)NC2CCCCN(Cc3cccc(Cl)c3)C2=O)cc1 (stereo not drawn)	/	/	-2	-4	4	2	/	/
C=CC[C@@H](CC(=O)N(CCO)Cc1ccccc1)C(=O)NC[C@H](OC(=O)[C@@H](CC=C)Cc1ccc(F)cc1)c1ccccc1	/	/	4	-13	-11	10*	-5	-1
C=CCN1C(=O)[C@@H](CC(=O)NCc2ccc(OC)c(OC)c2)[C@]2(C(=O)OCC)CCCCC/C=C/12	/	/	-2	-3	-1	1	/	/
CC(=O)Nc1ccc(N2C(=O)CSC2c2ccc(F)cc2)cc1 (stereo not drawn)	i	2	1	2	-1	0	/	/
Cc1cc(-c2nnc(SCC(=O)Nc3cccc4ccccc34)n2N)n[nH]1	/	/	-1	-9	5	8	/	/
COc1cccc(CNCc2ccccn2)c1OC	i	6	14*	3	0	3	-6	-4
CCCNC(=O)C1(C)CCCN(C(=O)c2ccc(C)c(F)c2)C1 (stereo not drawn)	/	/	6	-1	-1	1	/	/
O=C(CCN1C(=O)/C(=C/c2ccccc2)SC1=S)NC1CCS(=O)(=O)C1 (stereo not drawn)	i	8	-4	-6	-2	-3	/	/
CC1CCN(C(=O)C2CCCN(C(=O)c3ccc4c(c3)NC(=O)CS4)C2)CC1 (stereo not drawn)	/	/	2	-3	3	2	/	/
O=C(Cc1ccc(NC2=NC3CS(=O)(=O)CC3S2)cc1)NCc1ccc(Cl)cc1 (stereo not drawn)	i	3	1	-5	-1	11*	-2	-1
Cc1cc(C(F)F)n2nc(C(=O)Nc3ccc(S(=O)(=O)N4CCCCCC4)cc3)nc2n1	i	5	6	0	3	9.9*	-4	-4
COc1ccc(-c2nnc(SCC(=O)Nc3ccc(S(=O)(=O)Nc4nccs4)cc3)n2-c2ccc(OC)cc2)cc1	/	/	3	0	-7	1	/	/
Cc1onc(-c2ccccc2)c1CNS(=O)(=O)c1cccc(Cl)c1	i	-2	6	-5	3	11*	-6	1
Cc1onc(-c2ccccc2)c1C(=O)NC(=S)NNC(=O)c1cccnc1	i	15	5	-4	3	10*	-2	-1
CCC(C)[C@H]1CNCCN1CCc1cc(C(F)(F)F)cc(C(F)(F)F)c1 (stereo partly drawn)	i	/	7	-14	-6	11*	-11	-4
C=CCOc1ccc(/C(O)=C2/C(=O)C(=O)N(CCCN3CCOCC3)C2c2ccc(OC)cc2)cc1 (stereo not drawn)	/	2	-2	6	-4	-2	/	/
CC1(C)CC(C(=O)Nc2ccccc2)C(=O)O1 (stereo not drawn)	i	/	1	2	2	-1	/	/
CC(C)(CO)Cc1cc(C(C)(C)C)c(O)c(C(C)(C)C)c1	/	/	4	3	8	11*	-7	-4
C#CCN(Cc1ccco1)C(=O)c1nnc2c3ccccc3n(S(=O)(=O)c3ccccc3)c2n1	/	/	-11	8	-5	-9	/	/
COc1ccc(C(=O)n2cnc3ccccc32)cc1	i	-3	-6	-4	-2	-1	/	/
c1csc(CNCCN2CCOCC2)c1	i	3	1	1	1	12*	-6	-3
O=C(OCc1cn(Cc2cccc(F)c2F)nn1)N1CCOCC1	/	/	0	0	1	2	/	/
Cn1cnnc1SCC(=O)n1c2ccccc2c2ccccc21	i	5	8	-1	2	14*	-10	-6
C/C(=N\NC(=O)CSc1nnc(C)s1)c1ccc(O)cc1	i	9	10	0	2	9.9*	0	-2
SMILES	Rce1 inh	M18AAP inhibitor	PLC-beta3 inh	GC-B act	NPR1 activator	PLC-gamma1 inh	PLCgamma1 ctr	PLCb3 confirm
O=C(Nc1cccc(O)c1)c1cccc(S(=O)(=O)N2CCCC2)c1	i	-3	0	2	4	0	/	/
COC(=O)c1cn(-c2ccccc2)c(C)c1C(=O)OC	i	-8	12*	-1	1	7	-1	-2
CCSc1nnc(NC(=O)NC(C)(C(F)(F)F)C(F)(F)F)s1	i	-7	0	0	0	3	/	/
CC(=O)N1CCc2cc(S(=O)(=O)CCC(=O)Nc3ccc4c(c3)OCCO4)ccc21	i	2	0	2	1	2	/	/
Cc1ccc(Sc2nc3c(c(=O)[nH]c(=O)n3C)n2CCc2ccccc2)cc1	/	6	13*	0	1	5	-2	-2
CCOC(=O)C1=C(CC)Nc2ccccc2N=C1NC(=O)Cn1cnc2ccccc2c1=O	i	7	8	-5	-1	9.5*	-7	-3
O=C(CSc1nnc(-c2ccncc2)n1-c1ccc(Br)cc1)c1ccccc1	/	/	0	-12	-9	1	/	/
O=Cc1c[nH]c2ncccc12	i	-10	-7	2	3	10*	-5	-2
Cc1ccc(S(=O)(=O)Nc2cc(C(=O)O)ccc2N2CCC(C)CC2)cc1C	/	/	4	-5	2	-2	/	/
Cc1cc(NC(=O)CCCC(=O)O)nc(C)n1	i	-4	5	2	2	10*	-2	-1
S=C(Nc1ccccc1Br)OCCN1CCCC12CCC(c1ccccc1)CC2 (stereo not drawn)	/	/	-3	-5	-4	-2	/	/
OCC[C@@H]1C[C@@H](O)[C@H](O)[C@]2(CCCc3ccccc3O2)O1	i	-6	2	10	0	1	/	/
CCCC(=O)Nc1c(-c2ccccc2Cl)c(=O)c2ccccc2n1C	i	6	-1	-1	-5	13*	-2	0
COc1ccc(C(=O)NC(C)c2ccccc2)cc1Br (stereo not drawn)	i	-19	1	0	-2	5	/	/
